# Hits are enriched below; roughly 9% of the tested compounds scored in any of these assays.
# G9a block = inhibitors of human histone lysine methyltransferase G9a; Q96KQ7; G9a H3K9 monomethylation, AlphaScreen, 2 h; Potency, µM (top dose mostly 102 µM), for inactives: at the top dose activity, negative = inhibition, usual class: inhibitors; actives 8.8% (n = 350,000); further: on the % scale 0 is the no-effect control and ±100 the full control effect; nearly all actives have a fitted effect of over 75% in size
# Target sequence (Q96KQ7 913-1193 limits assumed): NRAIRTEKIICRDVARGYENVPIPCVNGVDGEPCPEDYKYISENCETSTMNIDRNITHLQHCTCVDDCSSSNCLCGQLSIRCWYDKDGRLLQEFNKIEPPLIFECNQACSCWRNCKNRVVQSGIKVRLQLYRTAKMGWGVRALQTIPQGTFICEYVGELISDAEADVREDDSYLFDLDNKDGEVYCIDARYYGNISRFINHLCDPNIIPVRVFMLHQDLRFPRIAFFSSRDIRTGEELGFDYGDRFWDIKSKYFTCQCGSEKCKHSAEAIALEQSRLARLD
#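 Step 1: enzyme (final 20 nM) with compound, 15 min RT. Step 2: substrate peptide 500 nM and SAM 20 uM, 2 h RT. Step 3: anti-H3K9me1 antibody and AlphaScreen beads, 10 min, then plate read.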
# PLK1 PBD block = PLK1 (human) polo-box domain binding inhibition; Plk1 PBD binding of FITC phosphopeptide, fluorescence polarization; Potency, µM, inactives show max response, negative = inhibition, most hits filed as inhibitors; AID 720504; actives 2.8% (n = 360,000); further: series mostly up to about 57 µM; on the % scale 0 is the no-effect control and ±100 the full control effect; nearly all actives have a fitted effect of over 65% in size
# ALOX12 inh = inhibitors of human 12S-lipoxygenase ALOX12; actives 1.1% (n = 580,000); AID 1671190; Potency, µM (titrated, usually from 108 µM), inactives show at the highest dose activity change, negative = inhibition, most hits filed as inhibitors; purified 12hLO, xylenol orange hydroperoxide absorbance; P18054; further: on the % scale 0 is the no-effect control and ±100 the full control effect
#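 Hydroperoxide product was detected by ferrous iron/xylenol orange as the 573 to 405 nm absorbance ratio. Arachidonic acid at 40 uM (final) was turned over for 30 min at room temperature by 150 nM human 12hLO, pH 7.0 Hepes buffer, after 15 min compound preincubation.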
# HP1b binding inh = inhibitors of HP1-beta chromodomain binding to methylated histone tails. AlphaScreen HP1-beta / biotin-H3K9me3 peptide binding. actives 0.56% (n = 390,000). AID 540317. Potency, µM (highest dose often 114 µM), for the others: top-dose activity change, negative = inhibition, hits mostly inhibitors; further: nearly all actives have a fitted effect of over 70% in size
# Target sequence (P83916 whole entry, looked up): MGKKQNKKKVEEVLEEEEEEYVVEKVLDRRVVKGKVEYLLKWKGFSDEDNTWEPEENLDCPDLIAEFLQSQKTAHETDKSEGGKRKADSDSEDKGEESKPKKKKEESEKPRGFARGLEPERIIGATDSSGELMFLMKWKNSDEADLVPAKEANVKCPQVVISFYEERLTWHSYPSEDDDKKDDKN
#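 Compound inhibition of the preformed complex between 50 nM HP1-beta and 50 nM biotinylated H3K9me3 peptide was read by AlphaScreen. Buffer was PBS pH 7.4 with 0.01% Tween-20. Incubations ran 30 min at room temperature, with 10 ug/mL donor/acceptor beads.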
# BAZ2B block = blocks human BAZ2B; Q9UIF8; AlphaScreen BAZ2B-H3K14Ac peptide displacement; Potency, µM (highest dose often 114 µM), without a hit: at the top dose activity change, negative = inhibition, actives largely listed as inhibitors; actives 4.4% (n = 360,000); AID 504333; further: on the % scale 0 is the no-effect control and ±100 the full control effect; nearly all actives have a fitted effect of over 60% in size
#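 Inhibition is scored as reduced AlphaScreen emission. The BAZ2B/b-H3(5-23)K14Ac complex (50 nM each) in PBS pH 7.4, 0.01% Tween-20 meets compound (up to 110 uM) for 30 min at RT before bead addition.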
# JMJD2A Tudor = blocks the human JMJD2A Tudor domain; AlphaScreen JMJD2A-Tudor / H3K4me3 peptide binding; Potency, µM (doses to about 114 µM), for the others: top-dose activity change, negative = inhibition, most hits filed as inhibitors; actives 4.4% (n = 390,000); AID 504339; further: on the % scale 0 is the no-effect control and ±100 the full control effect; nearly all actives have a fitted effect of over 50% in size
# Numbers without * were called inactive; ? = inconclusive; nt = not tested or not shown; [ ] = another dose, or the depositor's remark. The call rests on the fitted dose curve; in most records, active means well fitted curve in the direction sought with a large enough effect; inconclusive means small, poorly fitted or top-dose-only effect, or another doubt; inactive means no such curve, though single readings can be large; an effect the other way counts as inactive or inconclusive. Potency means the concentration at half of the fitted maximal effect.
SMILES,G9a block,PLK1 PBD block,ALOX12 inh,HP1b binding inh,BAZ2B block,JMJD2A Tudor
COc1cccc(CNC(=O)CC2Sc3ccccc3NC2=O)c1 (configuration not stated),3%,3%,-2%,9%,1%,-4%
CCOC(=O)c1c(NC(=O)CSc2nnc(C)s2)sc2c1CCN(C)C2,4.5µM*,0%,7%,23%,-36%,?
CCc1ccccc1NC(=O)CN(C)C(=O)C(C)N1CCCC(C(F)(F)F)C1 (configuration not stated),nt,nt,-5%,nt,nt,nt
C=CCn1c(CCNC(=O)c2cccs2)nnc1SCC(=O)c1ccc(Br)cc1,45µM*,-11%,-30%,28%,0%,-20%
COc1ccc(/C=N/Nc2ccc(C(=O)O)cc2)c(OC)c1OC,?,-10%,0%,35%,19%,-23%
CCOc1ccc(CC2CC(=O)NC2=O)cc1 (configuration not stated),3%[59 µM],-20%,111%,59%,0%,-9%[11.4 µM]
O=C(CCCN1C(=O)/C(=C\c2ccco2)SC1=S)Nc1ccc(O)cc1C(=O)O,10µM*,17µM*,28µM*,25µM*,14µM*,22µM*
Cc1ccc2c(c1)S/C(=C/c1ccc[n+](C)c1)N2CCO,14µM*,6%,0%,9%,-35%,25µM*
Cc1ccc(NC(=O)c2ncn[nH]2)cc1,2%,4%,1%,31%,50µM*,10%
COc1cc(C)ccc1OCCCCNCc1ccccc1,nt,-8%,?,-34%,?,18µM*
COc1ccc(/C=C2/SC(=S)N(NS(=O)(=O)c3ccc(C)cc3)C2=O)cc1,?,24µM*,?,?,40µM*,?
CN(Cc1ccccc1)C1CCN(Cc2ccccc2[N+](=O)[O-])CC1,18µM*,-7%,?,?,20µM*,11µM*
CCc1ccc(OCC(=O)NNC(=O)Cc2cccs2)cc1,26%[59 µM],2%,?,23%,?,-6%
Cc1ccc(NC(=O)CC2Oc3ccc(C)cc3NC2=O)cc1 (configuration not stated),?,?,9%[57.4 µM],10%,-24%,-17%
O=C(CCCc1ccccc1)N1CCN(C2CCN(CCc3ccccc3)C2=O)CC1 (configuration not stated),nt,nt,25%,nt,nt,nt
COc1cccc(C2CC(=O)Nc3cc4c(cc32)OCCO4)c1OC(C)C (configuration not stated),45µM*,?,12%[57.4 µM],?,-34%,?
COc1ccc(N2CCN(c3oc(/C=C/c4ccccc4OC)nc3C#N)CC2)cc1,?,nt,0%,?,3.2µM*,?
COc1ccccc1S(=O)Cc1ccc(C(=O)NCc2ccccc2Cl)o1 (configuration not stated),3.5µM*,27µM*,-20%,-10%,8%,35µM*
CC(CCc1ccccc1)NC(=O)CNc1cccc([N+](=O)[O-])c1 (configuration not stated),3%,-11%,1%,7%,-1%,-32%
CCOC(=O)c1oc2ccccc2c1CN1CCN(C(=O)c2ccccc2)CC1,-46%,0%,13%,28%,-5%,-15%
CCOC(=O)c1cc2occc2n1CC(=O)N1CCCc2ccccc21,?,-1%,1%,-29%,79µM*,?
O=C(COc1ccccc1)Nc1cc(Cl)ccc1Cl,nt,-15%,13%,26%,20%,1%
CCCOc1ccc(OCCOCCNCc2ccccc2)cc1,32µM*,-8%,?,?,?,18µM*
Cc1nc2ccc(NC(=O)Cc3cccc(C(F)(F)F)c3)cc2s1,nt,nt,40µM*,nt,nt,nt
Cc1nn(CCC#N)c(C)c1[C@@H]1C=C[C@@H](NC(=O)c2cccs2)C1,nt,nt,-21%[176 µM],nt,nt,nt
SMILES,G9a block,PLK1 PBD block,ALOX12 inh,HP1b binding inh,BAZ2B block,JMJD2A Tudor
CCS(=O)(=O)C1=NN2C(=N)/C(=C\c3ccc(OC(=O)c4ccco4)c(OC)c3)C(=O)N=C2S1,32µM*,?,-19%,14%,-39%,?
C[C@@H](NC(=O)Cc1ccccc1)c1onc(-c2ccc(F)cc2)c1C(=O)O,nt,nt,4%[176 µM],nt,nt,nt
Cc1ccc(-c2nnc(SCC(=O)O)n2N)cc1,-28%[59 µM],-2%,0%,32%,2%,-31%
CC1Cc2cc(/C(O)=C3/C(=O)C(=O)N(CCCn4ccnc4)C3c3ccc(F)cc3)ccc2O1 (configuration not stated),45µM*,-19%,-2%,40%,-24%[57.1 µM],-24%
CCCN1CN=C(Nc2nc3ccccc3o2)NC1,0%,-6%,?,2%,-16%,-5%
CSc1ccccc1C(=O)NCCS(=O)(=O)N1CCN(c2ccc(F)cc2)CC1,1%[0.501 µM],-6%,?,8%,9%,-9%
O=C(O)C1Cc2ccccc2CN1S(=O)(=O)c1ccc(Cl)cc1 (configuration not stated),?,-11%,-5%,7%,?,-9%
S=C(NCCCc1ccccc1)Nc1ccccc1Cl,17%[59 µM],-13%,?,-35%,4%,-3%
Cc1nn2c(c1-c1cccnc1N1CCOCC1)N(CC1CC1)CCC2,nt,nt,10µM*,nt,nt,nt
O=C(Oc1cccc([N+](=O)[O-])c1)c1ccc2c(=O)n3c(nc2c1)CCC3,7%[12.7 µM],-25%,0%,-11%,50µM*,?
O=C(NNC(=O)C1CCCCC1)C(=O)NC1CCCCC1,10µM*,-2%,9%,9%,1%,?
Cc1cc(C)c2nc(N3C(=O)C(O)=C(C(=O)c4ccco4)C3c3ccc(O)cc3)sc2c1 (configuration not stated),?,19µM*,25µM*,-8%,?,?
CCC(C)C(NC(=O)C1CCC(C)CC1)C(=O)NCc1cccnc1 (configuration not stated),-13%[59 µM],3%,-21%,5%,-4%,-16%
COc1cc(/C=N\Nc2cc(=O)n(C)c(=O)n2C)ccc1O,6%[59 µM],-2%,2%,14%,-4%,-3%
Cc1cccn2cc(CSc3nnc(Nc4ccc(C(C)C)cc4)s3)nc12,40µM*,4%,2%,14%,-37%,-29%
Cc1sc(N)c(C(=O)c2ccccc2Cl)c1C,17%[12.7 µM],-25%,-15%,?,45µM*,?
CNc1cc(-c2ccccc2CN(C)C)ncn1,-1%[0.501 µM],nt,-3%,nt,nt,nt
CCOC(=O)c1sc(N)nc1-c1ccccc1,?,27µM*,-2%[57.4 µM],7%,-2%,-27%
